# Source: PubChem
# Compounds with a hit are over-represented: about 21% of the library has one in this group of screens.
# IL-1B inflam inh: qHTS for Inhibitors of Inflammasome Signaling: IL-1-beta AlphaLISA Primary Screen | THP-1 LPS/ATP IL-1B secretion, AlphaLISA, 16 h; active compounds read low | activity change, % at 57.5 µM | 360,000 tested, 4.7% active | AID 743279, 2014; in the data active means activity change below about -50%; inconclusive means mostly about -30% to -49%
#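 Secreted IL-1B measured by AlphaLISA bead assay after 16 h compound exposure of THP-1 cells; compounds (final up to 57.5 uM) added 1 h before LPS (250 ng/mL) and ATP (1.25 mM) stimulation; lower signal means less secretion.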
# Gal4-VP16 FLuc: VP16 counterscreen qHTS for inhibitors of ROR gamma transcriptional activity | Drosophila S2 Gal4-VP16 UAS-luciferase, luminescence, 20 h | Potency, µM (top dose mostly 53.6 µM), for inactives: top-dose activity, negative = inhibition, most hits filed as inhibitors | 310,000 tested, 3.5% active;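 further: Gal4-VP16 expression switched on by copper sulfate through the metallothionein promoter; potency means the concentration at half of the fitted maximal effect; nearly all actives have a fitted effect of over 50% in size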
# ELG1 DNA repair: qHTS screen for small molecules that inhibit ELG1-dependent DNA repair in human embryonic kidney (HEK293T) cells expressing luciferase-tagged ELG1; HEK293T ELG1-luciferase reporter, luminescence, 16 h; DNA damage induced by 5-fluorouridine; Potency, µM (series often up to 46.1 µM), without a hit: at the top dose activity change, negative = inhibition, most hits filed as inhibitors; 330,000 tested, 2.3% active; further: potency means the concentration at half of the fitted maximal effect; nearly all actives have a fitted effect of over 55% in size
#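 Cells (2,000 per well) received 5-fluorouridine plus test compound or DMSO and were incubated 16 hr at 37 °C, 5% CO2. Luciferase activity was read by luminescence 30 min after ONE-Glo addition; signal suppression marked inhibition of damage-induced ELG1 function.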
# DT40 TDP1 CPT: qHTS for Inhibitors of human tyrosyl-DNA phosphodiesterase 1 (TDP1): qHTS in cells in presence of CPT | chicken DT40 Tdp1-/-;hTDP1 cells + 20 nM CPT, ATP luminescence, 48 h | 420,000 tested, 12% active | Potency, µM (doses to about 46.2 µM), for inactives: at the highest dose activity change, negative = growth inhibition, most hits filed as inhibitors; further: potency means the concentration at half of the fitted maximal effect; nearly all actives have a fitted effect of over 55% in size
#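 Chicken DT40 Tdp1-/- cells complemented with human TDP1, 400 cells/well, exposed to compounds plus 20 nM camptothecin for at least 48 h at 37 C; viability read as ATP content by CellTiter-Glo luminescence.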
# TDP1 cell noCPT: qHTS for Inhibitors of human tyrosyl-DNA phosphodiesterase 1 (TDP1): qHTS in cells in absence of CPT; DT40 Tdp1-/- hTDP1 cells, no CPT, ATP luminescence, 48 h; Potency, µM (highest dose often 46.2 µM), for the others: at the highest dose activity change, negative = growth inhibition, hits mostly inhibitors; 420,000 tested, 15% active; further: potency means the concentration at half of the fitted maximal effect; nearly all actives have a fitted effect of over 55% in size
#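 Readout: luminescence from CellTiter-Glo after 30 min in the dark at RT. Cells: DT40 Tdp1-/- with stable hTDP1, 400/well. Exposure: compounds alone, ≥48 hr, 37 °C.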
# RORgamma inh: qHTS for inhibitors of ROR gamma transcriptional activity. Nuclear receptor ROR-gamma (Mus musculus), P51450. Drosophila S2 Gal4-RORgamma UAS-luciferase reporter, 20 h. Potency, µM (top dose mostly 53.6 µM), for the others: at the top dose activity change, negative = inhibition, usual class: inhibitors. 310,000 tested, 5.4% active. AID 2551, 2010; further: potency means the concentration at half of the fitted maximal effect; nearly all actives have a fitted effect of over 60% in size
# Target sequence (P51450 whole entry, looked up, the tested form may be a part): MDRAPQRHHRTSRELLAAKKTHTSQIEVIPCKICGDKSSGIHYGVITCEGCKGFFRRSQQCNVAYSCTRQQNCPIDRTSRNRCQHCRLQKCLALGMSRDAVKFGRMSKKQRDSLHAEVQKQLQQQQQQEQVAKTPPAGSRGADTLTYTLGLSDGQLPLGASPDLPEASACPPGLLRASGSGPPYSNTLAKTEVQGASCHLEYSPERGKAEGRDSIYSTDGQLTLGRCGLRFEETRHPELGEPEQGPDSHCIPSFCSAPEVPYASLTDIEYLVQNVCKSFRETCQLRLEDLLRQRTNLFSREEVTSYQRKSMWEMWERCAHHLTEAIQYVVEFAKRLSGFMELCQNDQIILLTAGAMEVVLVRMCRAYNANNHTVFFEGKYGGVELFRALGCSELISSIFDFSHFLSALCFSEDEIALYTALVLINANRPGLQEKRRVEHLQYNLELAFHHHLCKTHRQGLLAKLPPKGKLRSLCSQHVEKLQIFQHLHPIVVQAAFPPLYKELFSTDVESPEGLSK
#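 Schneider cells (Drosophila), stable Gal4 DBD–ROR gamma + UAS-luc; 1 hr cmpd preincubation; Cu2+ induction 700 uM final; 20 hr ambient; luminescence.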
# * hit, by the source's call; ? = inconclusive; / = no result given; [ ] = dose if it differs, or a comment. Unless noted, the call rests on the fitted dose curve; in most records, active means well fitted curve in the direction sought with a large enough effect; inconclusive means small, poorly fitted or top-dose-only effect, or another doubt; inactive means no such curve, though single readings can be large; an effect the other way counts as inactive or inconclusive. On the % scale 0 is the no-effect control and ±100 the full control effect.
SMILES,IL-1B inflam inh,Gal4-VP16 FLuc,ELG1 DNA repair,DT40 TDP1 CPT,TDP1 cell noCPT,RORgamma inh
COCCCNC(=O)c1c[nH]c2ccc(S(=O)(=O)N3CCc4ccccc43)cc2c1=O,-2.4,?,7.3µM*,-29.3%,?,41.2%
CCCCC(=O)N(C)c1c(CC)nc2c(OCc3cc(Cl)cc(Cl)c3)cccn12,-61.6*,/,/,?,?,/
COc1cccc2c1OC1(C)CC2NC(=O)N1c1cccc(C(=O)Nc2ccc3c(c2)OCCO3)c1 (stereo unspecified),10.4,10.7%,-19.3%,?,18.4µM*,7.2%
CCOC(=O)c1ccc(N=C2SC(C(=O)Nc3ccccc3)CC(=O)N2C)cc1 (stereo unspecified),/,/,/,-23.5%,-17.4%,/
O=C(CSc1nc(C(F)(F)F)cc(=O)[nH]1)NCc1ccc2c(c1)OCO2,7.2,/,1.8%,21.6%,4.8%,/
Cc1ccccc1Cn1c(=O)n(Cc2ccc(Cl)cc2)c(=O)c2cccnc21,/,/,/,14.6µM*,16.4µM*,/
CC1(C(=O)NS(=O)(=O)c2cccs2)CCN1C(=O)C1CC1 (stereo unspecified),14.1,/,/,-3.2%,-13.4%,/
Cc1ccc2oc(C(=O)NCC(c3ccco3)N3CCCC3)c(C)c2c1 (stereo unspecified),-21.9,-1.3%,?,29.1µM*,?,18.5%
CCOc1ccc(NC(=O)c2ccccc2OCC(=O)c2ccccc2)cc1,-9.7,-7.3%,-16.6%,23.1µM*,16.4µM*,-6.8%
Cc1ccc(C(=O)N(CC(=O)NC2CCCCC2)c2ccccc2C)s1,-22.3,1.5%,-11.8%,?,23.1µM*,-37.1%
COC(=O)c1ccccc1NC(=S)NC(=O)c1ccc(C)cc1,-0.2,?,1.5%,?,-35.3%,15.8µM*
Cc1noc(C)c1C(=O)N1CCC2(CC1)CCN(C(c1ccccc1)c1ccccc1)CC2,/,9.9%,/,-27.2%,?,-26.3%
CCOc1ccccc1C(=O)Nc1ccc(NC(=O)c2ccccc2)cc1,4.7,1.8%,7.9%,-12.5%,-8.6%,-35.4%[1.91 µM]
COc1ccc2c(c1)c1c(c(=O)n(Cc3ccccc3)c(=O)n1CC(=O)NCc1ccccc1Cl)n2C,/,/,/,5.9%,0.2%,/
O=C(Nc1nnc([C@@H]2C[C@H](O)[C@@H](CO)O2)s1)NC1CCCCC1,18.5,/,/,-11.4%,-5.1%,/
O=C(O)C[C@@H](CNC(=O)COc1ccc2ccc(=O)oc2c1)c1ccc(Cl)cc1,-3.9,3.0%,-5.0%,-8.6%,2.8%,0.4%
Cc1ccc2c(CC(=O)N(Cc3ccc(N(C)C)cc3)Cc3ccco3)coc2c1C,/,/,/,16.4µM*,18.4µM*,/
COc1cccc(-c2cnc(C(O)c3ccc(F)cc3C)[nH]2)c1 (stereo unspecified),11.1,/,/,?,-14.8%,/
COc1ccc(/C=C/c2c([N+](=O)[O-])c(=O)n(C)c(=O)n2C)c(OC)c1,-27.7,-11.1%,-5.6%,11.9%,-26.3%,-18.9%
CC(C)C[C@H]1CN=C(Nc2ccccc2)N1CCC(C)c1ccccc1 (stereo partly specified),?,/,-2.3%,?,?,/
COc1ccc(CNCCC(c2ccccc2)c2ccc(OC(C)C)cc2)cc1OC (stereo unspecified),/,-6.9%,?,23.1µM*,23.1µM*,-30.5%
